# Source: PubChem BioAssay
# Shiga toxin inh = Shiga toxin inhibition | Vero cells, Shiga toxin protein synthesis inhibition reporter | inhibition, % at 38.7 µM | actives 9.2% (n = 290,000); in the data active = inhibition mostly above about 28%, no sharp cut-off; inactive = mostly below about 43%; also: 0% is about no effect
# Pf growth 96h = inhibits malaria parasite growth, 96 h; P. falciparum luciferase reporter growth, 96 h; Potency, µM (doses to about 28.7 µM), for the others: at the highest dose activity change, negative = inhibition, usual class: inhibitors; actives 6.9% (n = 320,000); AID 504834; also: potency is read from the fitted curve at half-maximal effect; % is scaled to controls: 0 for no effect and ±100 for the full control effect
#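 Luminescence readout: decreased luciferase signal marks inhibited growth of reporter-expressing P. falciparum in infected red cells (2% hematocrit, 0.05% parasitemia final), exposed to compound two generations (96 h, 37 C, 5% CO2).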
# HCMV inh = human cytomegalovirus inhibition | actives 4.5% (n = 410,000) | AID 1259415 | activity change, negative = inhibition, % at 57.5 µM | HFF cells, HCMV-luciferase reporter, 72 h; active compounds read low; in the data active = activity change below about -60%; inconclusive = no clear call, values can overlap the other calls; inactive = above about -39%; also: % is scaled to controls: 0 for no effect and ±100 for the full control effect
#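 Compounds were evaluated in HFFs infected with an HCMV luciferase reporter virus (MOI 1 PFU/cell). Luciferase in lysates collected 72 h post infection served as the replication measure.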
# Pf growth 48h = P. falciparum growth inhibition at 48 hours (one generation); Potency, µM (titrated, usually from 28.7 µM), for the others: at the highest dose activity change, negative = inhibition, usual class: inhibitors; P. falciparum luciferase growth in erythrocytes, 48 h; AID 504832; actives 5.9% (n = 310,000); also: potency is read from the fitted curve at half-maximal effect; % is scaled to controls: 0 for no effect and ±100 for the full control effect
#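 First compound was added to culture medium, then infected red cells at 0.1% parasitemia and 2% hematocrit (final). After incubation at 37 C under 5% CO2, luciferase detection reagent was dispensed and light output recorded.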
# Cycloheximide cs = counter-screen for Shiga toxin inhibitors: cycloheximide protein synthesis inhibition; cell reporter, cycloheximide protein synthesis inhibition counterscreen; max response, %; actives 12% (n = 300,000); in the data active = max response mostly above about 13%, no sharp cut-off; inactive = mostly below about 14%; also: read at 38.3 µM for the half of the compounds with a filed dose; 0% is about no effect
# * = called active by the depositor; ? = inconclusive; . = not tested or not shown. An excerpt weighted towards active compounds, which were near 20% of everything screened. Unless noted, calls follow the shape of the dose curve; as a rule, active = well fitted inhibition curve with a large enough effect; inconclusive = small, poorly fitted or top-dose-only effect, or another doubt; inactive = no such curve, though single readings can be large or run the other way.
SMILES,Shiga toxin inh,Pf growth 96h,HCMV inh,Pf growth 48h,Cycloheximide cs
O=C(NCc1ccc2c(c1)CCN2C(=O)c1ccncc1)c1cccc(F)c1,.,.,10,.,.
CCOc1ncccc1C(=O)Nc1nc(SC)ns1,66*,132%,193,56%,28*
O=C(N/N=C/c1ccc([N+](=O)[O-])o1)C(=O)Nc1ccc(C(=O)O)cc1,2,2.3µM*,-23,2.3µM*,1
Cc1cccc(NC(=O)Cn2nnc3sc4c(c3c2=O)CC(C)(C)OC4)c1,-3,-10%,23,4%,8
Cc1cc(F)ccc1NC(=O)C(C(C)C)N1Cc2ccccc2C1=O (stereo not given),.,.,6,.,.
CCCN(C(=O)c1ccc(S(=O)(=O)N2CCCC2)cc1)C1CCS(=O)(=O)C1 (stereo not given),.,1%,47,?,.
O=C(Nc1ccc2c(c1)oc1ccccc12)N1CCOCC1,84*,54%,62,.,52*
CCN(CC)C(=O)c1ncn(C)c1C(=O)N(CC)CC,.,.,-66*,.,.
COc1cccc2cc(C(=O)OCC(=O)NC3CCCC(C)C3C)c(=O)oc12 (stereo not given),.,.,-61*,.,.
Cc1cc(C)c(S(=O)(=O)N(C)CC(=O)NCCN2CCOCC2)c(C)c1,-7,-11%,-21,43%,-4
O=C(N/N=C/c1ccccn1)c1ccco1,71*,47%,-1,-11%,47*
COc1ccc2sc(N(CCN(C)C)C(=O)/C=C/c3cccs3)nc2c1,-28,?,-76*,5%,-9
CCc1cccc(NC(=O)c2cc3c(=O)[nH]c4ccccc4c3n2C)c1,.,.,-66*,.,.
CCOC(=O)N1CCN(C(=O)c2ccc(CNS(=O)(=O)c3ccc(OC)cc3)cc2)CC1,-15,-17%,-29,-19%,-5
COc1ccc(CN(C)S(=O)(=O)c2nnc(NC(=O)c3cccc(F)c3)s2)cc1OC,-5,?,41,0%,9
O=C(Nc1nnc(-c2cccs2)o1)c1ccc(S(=O)(=O)N2CCOCC2)cc1,-2,?,-84*,?,11
COc1ccc2c(CNCCc3cccs3)c(C(=O)O)n(Cc3ccccc3)c2c1,.,.,21,.,.
CC#CC(=O)N1CCC(n2nccc2NC(=O)c2ccc3c(c2)OCO3)CC1,72*,?,?,-16%,23*
O=S(=O)(c1ccccc1)N1CCCc2ccccc21,4,39%,.,2%,3
COc1cc(OC)c(C2Oc3nc(SC)nnc3-c3ccccc3N2C(C)=O)cc1OC (stereo not given),-3,-19%,12,.,-1
CN(C)c1ccc(C(=S)N2CCN(c3ccccc3)CC2)cc1,47,-58%,-11,53%,25*
COc1ccc(CCNC(=O)C2CCN(c3nc4ccccc4nc3C(F)(F)F)CC2)c(OC)c1,.,.,1,.,.
COc1ccccc1CN1CC(C(=O)N(C)Cc2nc(C)cs2)CCC1=O (stereo not given),39,?,-19,8%,17*
O=C1OCc2ccc(NC(=O)c3c(F)cccc3Cl)cc21,30,5%,-85*,64%,17*
O=c1oc2ccc3ccccc3c2cc1-c1nnc(Nc2ccc(F)cc2)s1,.,.,5,.,.
SMILES,Shiga toxin inh,Pf growth 96h,HCMV inh,Pf growth 48h,Cycloheximide cs
Cn1c(=O)[nH]c(=O)c2c1nc(NCCO)n2CC(O)COc1ccccc1 (stereo not given),.,.,-3,.,.
Cc1cc2cc(CNC(=O)c3ccc(Br)o3)ccc2n1C,-6,9.3µM*,21,?,-6
N#Cc1cccc(C(=O)C(=O)N2CCC(c3ccccc3)CC2)c1,.,.,-14,.,.
Cc1cc(Br)cn2c(Cc3ccsc3)c(-c3ccco3)nc12,.,.,57,.,.
Cc1onc(-c2ccc(Cl)cc2)c1-c1ccnc(SCC(=O)Nc2cc(Cl)cc(Cl)c2)n1,5,?,-15,?,1
CC(NC(=O)C(=O)N/N=C/c1ccccc1)c1ccccc1 (stereo not given),25,443%,4,16%,8
COc1ccc(C(=O)NCCSCc2ccc(C)cc2)cc1,-12,?,-29,?,-3
